Compound activity: PubChem, NMMLSC
Rows were chosen to be rich in hits. Some 2.5% of all compounds tested hit in one or more screens of this group.
GRK2 inh: human GRK2 inhibition via aptamer displacement. inhibition of aptamer binding, % at 10 µM. AID 488847. bead flow cytometry, FAM-aptamer displacement from GRK2. actives 0.59% (n = 330,000). P25098;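 active = inhibition of aptamer binding above 40%, roughly 3 SD of noise, on plates passing a quality check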;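 also: median bead fluorescence of bound FAM aptamer so fluorescent compounds give negative values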
MEKK3 PB1 HTS: raises or lowers MEK5 binding to the human MEKK3 PB1 domain. bead-based flow cytometry, Alexa488-MEK5 binding to MEKK3; actives lie on both sides; 0 = blocked by unlabeled MEK5, 100 = vehicle. binding response (% of control), % at 10 µM. actives 1.4% (n = 290,000). AID 1529;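 active = binding response more than 3 SD above or below the average of its plate-row segment, actives on both sides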;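 also: Alexa488 bead fluorescence after subtracting the streptavidin-only scavenger bead signal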
Target sequence (Q99759 whole entry, looked up, the tested form may be a part): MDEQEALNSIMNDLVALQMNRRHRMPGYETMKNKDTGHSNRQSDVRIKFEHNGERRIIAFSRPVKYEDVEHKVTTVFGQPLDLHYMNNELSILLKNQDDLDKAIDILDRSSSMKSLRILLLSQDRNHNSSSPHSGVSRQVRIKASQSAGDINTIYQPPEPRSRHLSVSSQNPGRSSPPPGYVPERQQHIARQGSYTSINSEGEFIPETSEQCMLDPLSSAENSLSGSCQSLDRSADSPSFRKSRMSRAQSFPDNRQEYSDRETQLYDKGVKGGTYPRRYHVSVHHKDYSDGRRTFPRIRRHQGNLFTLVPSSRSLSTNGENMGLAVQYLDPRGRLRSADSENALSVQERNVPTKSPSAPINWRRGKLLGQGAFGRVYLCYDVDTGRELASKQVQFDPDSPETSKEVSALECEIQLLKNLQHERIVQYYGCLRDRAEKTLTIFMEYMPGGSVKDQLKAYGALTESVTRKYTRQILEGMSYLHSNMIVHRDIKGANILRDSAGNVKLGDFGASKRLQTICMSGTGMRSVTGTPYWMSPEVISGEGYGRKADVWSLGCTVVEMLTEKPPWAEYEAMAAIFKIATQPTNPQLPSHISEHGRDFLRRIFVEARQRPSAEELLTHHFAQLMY
MEKK2 mut-MEK5: signal of MEK5 binding to mutant human MEKK2 PB1 domain | bead flow cytometry, Alexa488-MEK5 binding to MEKK2 mutant | AID 1530 | actives 0.35% (n = 290,000) | percent response, % at 10 µM; in the data active = percent response above about 24%, passing the limit was not always enough
MEKK2 WT-MEK5: raises or lowers MEK5 binding to wildtype human MEKK2 PB1 domain; Q9Y2U5; bead flow cytometry, Alexa488-MEK5 binding to MEKK2 WT; actives lie on both sides; binding response (% of control), % at 10 µM; actives 1.1% (n = 290,000); in the data active = binding response below about 67% or above about 130%
MEKK2wt confirm: raises or lowers MEK5 binding to wildtype human MEKK2, retest | bead flow cytometry, Alexa488-MEK5 binding to MEKK2 WT; actives lie on both sides | binding response (% of control), % at 10 µM | actives 2.4% (n = 5,900) | shares compounds with MEKK3 PB1 HTS; in the data active = binding response below about 16% or above about 210%; inactive = in between
MEKK2mut confirm: signal of MEK5 binding to mutant human MEKK2, retest; AID 1893; shares compounds with MEKK3 PB1 HTS; percent response, % at 10 µM; actives 2% (n = 5,900); bead flow cytometry, Alexa488-MEK5 binding to MEKK2 mutant; in the data active = percent response mostly above about 71%, no sharp cut-off; inactive = mostly below about 38%;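 also: higher means compound restores mutant binding toward wildtype level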
MEKK3 confirm: confirmation of inhibitors of MEK5 binding to human MEKK3; binding response (% of control), % at 10 µM; shares compounds with MEKK3 PB1 HTS; actives 1.8% (n = 5,900); bead flow cytometry, Alexa488-MEK5 binding to MEKK3; stronger effect = lower value;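 active = binding response below 72% of control, or above a set upper limit, though filed actives all read lower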
Each line names hits and unclear results; the compound was inactive in the other large screens (follow-up assays come after a bar, where shown); [ ] = remark or other dose.

COc1ccc(C(=O)c2c[nH]cc2-c2ccccc2)cc1	none
CCn1c(/C=N/Nc2ccc(C(=O)O)cc2)nc2ccccc21	MEKK3 PB1 HTS 133 | MEKK2wt confirm inactive | MEKK2mut confirm inactive | MEKK3 confirm inactive
CN(C)C(=S)NCc1ccccc1	none
Cc1cc(Oc2ccccc2)nc(NCc2ccccc2)n1	none
CCCN1CNC(=S)N(c2ccc(C(=O)OCC)cc2)C1	none
COc1cc(/C=N/NC(=O)COc2cc(C)cc(C)c2)ccc1OS(=O)(=O)c1ccc(C)cc1	MEKK3 PB1 HTS 135.0 | MEKK2wt confirm inactive | MEKK2mut confirm inactive | MEKK3 confirm inactive
CCCOP(=O)(OCCC)C(NC(=O)C(C)(C)C)c1ccccc1 (stereo not drawn)	none
Cc1ccc(NC(=O)CC2SC(=Nc3ccc(O)cc3)NC2=O)cc1 (stereo not drawn)	MEKK3 PB1 HTS 133 | MEKK2wt confirm inactive | MEKK2mut confirm inactive | MEKK3 confirm inactive
CCn1c(N2CCN(S(=O)(=O)c3ccccc3C(F)(F)F)CC2)nc2ccccc21	MEKK3 PB1 HTS 2.0[inhibitor], MEKK2 WT-MEK5 2.0[inhibitor] | MEKK2wt confirm inactive | MEKK2mut confirm inactive | MEKK3 confirm inactive
COc1ccc(NC(=O)Cc2c(SC)c3ccccc3n2Cc2ccccc2)cc1	MEKK3 PB1 HTS 160 | MEKK2wt confirm inactive | MEKK2mut confirm inactive | MEKK3 confirm inactive
O=C(CNS(=O)(=O)c1ccccc1)OCC(=O)c1ccc([N+](=O)[O-])cc1	none
Cc1ccc(NC(=S)N/N=C/c2ccc([N+](=O)[O-])s2)cc1	MEKK2 WT-MEK5 62[inhibitor] | MEKK2wt confirm inactive | MEKK2mut confirm inactive | MEKK3 confirm inactive
O=C(NCc1ccccn1)[C@@H]1C[C@H]1[C@@H](NP(=O)(c1ccccc1)c1ccccc1)c1ccccc1	none
COc1c2ccoc2c(OCC=C(C)C)c2oc(=O)ccc12	none
Cc1ccc(C(=O)Cn2c(C)cc(C)c(C#N)c2=O)cc1	none
COc1cc(SC)ccc1C(=O)N1CCCCCC1	MEKK3 PB1 HTS 125 | MEKK2wt confirm inactive | MEKK2mut confirm inactive | MEKK3 confirm inactive
CC(=O)/C(=N/Nc1ccc(C)cc1)Sc1nnc(CCc2ccccc2)n1-c1ccccc1	none
CN(C)CCCN(C(=O)c1sc2ccccc2c1Cl)c1nc2c(F)cccc2s1	MEKK2 mut-MEK5 139, MEKK2 WT-MEK5 325 | MEKK2wt confirm inactive | MEKK2mut confirm inactive | MEKK3 confirm inactive
Fc1ccccc1NC(=S)N1CCN(Cc2ccccc2)CC1	MEKK3 PB1 HTS 139 | MEKK2wt confirm inactive | MEKK2mut confirm inactive | MEKK3 confirm inactive
N=c1c2c(-c3ccccc3)c(-c3ccccc3)n(Cc3ccco3)c2ncn1Cc1ccco1	MEKK2 mut-MEK5 41, MEKK2 WT-MEK5 152 | MEKK2wt confirm inactive | MEKK2mut confirm inactive | MEKK3 confirm inactive
Cc1c(C)n(CC(O)CN2CCCCCC2)c2ccccc12 (stereo not drawn)	none
Cc1cc(N2CCCC2)nc2c(C)cccc12	none
Cc1ccc(C)c(OCC(=O)NC2CCCCCC2)c1	none
CC(=O)N1CCN(c2ccc(NC(=O)c3ccc(OCc4ccccc4)cc3)cc2)CC1	MEKK3 PB1 HTS 62[inhibitor] | MEKK2wt confirm inactive | MEKK2mut confirm inactive | MEKK3 confirm inactive
CCC(C)NCC(=O)Nc1ccc(-c2nc3cc(NC(=O)CNC(C)CC)ccc3o2)cc1 (stereo not drawn)	MEKK2 mut-MEK5 34, MEKK2 WT-MEK5 160 | MEKK2wt confirm inactive | MEKK2mut confirm inactive | MEKK3 confirm inactive
Cc1ccc2cc3cc(C(=O)N4CCN(C(=O)c5ccco5)CC4)sc3nc2c1	none
O=c1[nH]cnc2c1cnn2Cc1ccccc1Cl	none
O=C(NC1CCN(Cc2ccccc2)C1)c1cc(COc2ccc(F)cc2F)on1 (stereo not drawn)	none
COc1ccc(-c2coc3cc4oc(=O)cc(C)c4cc23)cc1F	none
COc1ccc(C)cc1NC(=O)c1c([N+](=O)[O-])cnn1C	none
N=c1c2c(-c3ccccc3)c(-c3ccccc3)n(Cc3ccccc3)c2ncn1CCCn1ccnc1	MEKK2 WT-MEK5 146 | MEKK2wt confirm inactive | MEKK2mut confirm inactive | MEKK3 confirm inactive
Cc1cccc(C)c1NC(=O)CCn1cnc2ccccc2c1=O	MEKK3 PB1 HTS 1.0[inhibitor], MEKK2 WT-MEK5 -2.0[inhibitor] | MEKK2wt confirm inactive | MEKK2mut confirm inactive | MEKK3 confirm inactive
O=C(c1cc2ccccc2oc1=O)N(Cc1ccccc1)CC1CCCO1 (stereo not drawn)	none
COc1ccc(CN2CCCC(C(=O)N3CCCCC3)C2)c(OC)c1 (stereo not drawn)	none
CC(C)(C)NC(=O)CSc1nnc(Cc2ccccc2)n1CC1CCCO1 (stereo not drawn)	none
O=[N+]([O-])c1cccc(-c2nc3ccc([N+](=O)[O-])cc3[nH]2)c1	MEKK3 PB1 HTS 128 | MEKK2wt confirm inactive | MEKK2mut confirm inactive | MEKK3 confirm inactive
COc1cc(CNCCc2ccc(S(N)(=O)=O)cc2)ccc1OCc1ccc(Cl)cc1	MEKK2 mut-MEK5 71, MEKK2 WT-MEK5 232 | MEKK2wt confirm inactive | MEKK2mut confirm inactive | MEKK3 confirm inactive
Cc1cccnc1NC(=O)C(C)N1C(=O)c2ccccc2C1=O (stereo not drawn)	MEKK3 PB1 HTS 131 | MEKK2wt confirm inactive | MEKK2mut confirm inactive | MEKK3 confirm inactive
COc1ccc(Cl)cc1NC(=O)NC1CCCCC1	MEKK3 PB1 HTS 81[inhibitor] | MEKK2wt confirm inactive | MEKK2mut confirm inactive | MEKK3 confirm inactive
CCCOCCOC(=O)C1=C(C)NC(=O)NC1c1cc(Cl)c(O)c(OC)c1 (stereo not drawn)	MEKK3 PB1 HTS 1.0[inhibitor], MEKK2 WT-MEK5 -2.0[inhibitor] | MEKK2wt confirm inactive | MEKK2mut confirm inactive | MEKK3 confirm inactive
Cc1cc(NCCCn2ccnc2)n2nc(C)c(-c3ccccc3)c2n1	none
CC(NC(=O)c1cc(=O)[nH]c2ccc(Br)cc12)c1ccccc1 (stereo not drawn)	none
CC(C)n1cc(CN2CCC(C(=O)Nc3cccc(-c4cccc(Cl)c4)c3)CC2)cn1	MEKK2 mut-MEK5 34, MEKK2 WT-MEK5 183 | MEKK2wt confirm inactive | MEKK2mut confirm 73 | MEKK3 confirm inactive
Cc1ccc(C(=O)Nc2ncc3c(Cl)cccc3n2)cc1	MEKK2 mut-MEK5 25 | MEKK2wt confirm inactive | MEKK2mut confirm inactive | MEKK3 confirm inactive
COCCN(C(=S)Nc1cccc(OC)c1)C1CCN(C(C)=O)CC1	none
COc1ccc2c3c([nH]c2c1)C(C)N(C(C)=O)CC3 (stereo not drawn)	none
CCc1ccc(NC(=O)C(C)Oc2nnc(-c3cccs3)c(-c3cccs3)n2)cc1 (stereo not drawn)	none
COc1ccc(NC(=O)Nc2ccccc2OC)cc1	none
CN1/C(=C\C=C2/C(=O)Oc3ccccc3C2=O)C(C)(C)c2ccccc21	MEKK3 PB1 HTS 50[inhibitor] | MEKK2wt confirm inactive | MEKK2mut confirm inactive | MEKK3 confirm inactive
